Inconclusive results are not listed. The source made the active and inactive calls. Unless noted, the call rests on the fitted dose curve; in most records, active means well fitted curve in the direction sought with a large enough effect; inconclusive means small, poorly fitted or top-dose-only effect, or another doubt; inactive means no such curve, though single readings can be large; an effect the other way counts as inactive or inconclusive.

From PubChem BioAssay (NCATS) come the findings set out here.

Assay [1] deals with Zika virus NS2B-NS3 protease (unlinked complex). Nature of the assay: Primary screen GU Rhodamine qHTS for Zika virus inhibitors: Unlinked NS2B-NS3 protease assay (AID 1347159). Further: on the % scale 0 is the no-effect control and ±100 the full control effect; nearly all actives have a fitted effect of over 60% in size. In a few lines: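 Percent inhibition came from the 15-min rise in Rhodamine110 fluorescence (1.5 microM substrate, ~15% conversion), normalized to no-inhibitor and no-enzyme wells and Hill-fitted. Unlinked protease, 25 nM, pH 8.0 Tris buffer; compounds up to 114 microM, 15-min preincubation.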

Assay [2] addresses Cytochrome P450 2D6 (Homo sapiens) (UniProt P10635). As to the kind of experiment: Cytochrome P450 family 2 subfamily D member 6 (CYP2D6) small molecule antagonists: luciferase biochemical (cell-free) qHTS assay (AID 1645840; active means well fitted curve in the direction sought with a large enough effect in the repeat runs; an effect the other way counts as inactive or inconclusive; further: nearly all actives have a fitted effect of over 55% in size; further: potency means the concentration at half of the fitted maximal effect). In a few lines:
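P450-Glo CYP2D6 system: proluciferin substrate converted by enzyme to luciferin, read by luminescence proportional to activity. Enzyme-substrate mix with compound 10 min at room temperature, then NADPH regeneration 1 h before detection reagent.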
For orientation: qHTS replaces the single test concentration by a dilution series.

Assay [3] addresses Cytochrome P450 2C9 (Homo sapiens) (UniProt P11712). As to the kind of experiment: Cytochrome P450 family 2 subfamily C member 9 (CYP2C9) small molecule antagonists: luciferase biochemical (cell-free) qHTS assay (AID 1645842; active means well fitted curve in the direction sought with a large enough effect in the repeat runs; an effect the other way counts as inactive or inconclusive; further: nearly all actives have a fitted effect of over 55% in size; further: potency means the concentration at half of the fitted maximal effect; on activity change, negative = inhibition: on the % scale 0 is the no-effect control and ±100 the full control effect). The method, boiled down:
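P450-Glo CYP2C9 system: proluciferin substrate with enzyme in mix containing 0.4% BSA, 10 min at room temperature, then NADPH regeneration solution added and incubated 1 h at 37C. Detection reagent stopped reaction; luminescence read after 20 min as RLU.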

The target in assay [4] is Catechol O-methyltransferase (Homo sapiens) (UniProt P21964). As to the kind of experiment: Confirmatory Screen for Target Class Profiling of Small Molecule Inhibitors of Methyltransferases (AID 1745852). On activity change, negative = inhibition: on the % scale 0 is the no-effect control and ±100 the full control effect. The following applies: MTase-Glo luminescence, SAH detection, recombinant enzyme; measured here: COMT max response; stronger effect = lower value.
For assay [5], the target named is Guanidinoacetate N-methyltransferase (Homo sapiens) (UniProt Q14353). The assay is described as above. The following applies: activity change, negative = inhibition: at 57.3 µM (top of the series) unless noted.
Assay [6] addresses Nicotinamide N-methyltransferase (Homo sapiens) (UniProt P40261). The assay is described as above. The conditions noted are these: MTase-Glo luminescence, SAH detection, recombinant enzyme; measured here: NNMT max response; stronger effect = lower value.
Assay [7] deals with Phenylethanolamine N-methyltransferase (Homo sapiens) (UniProt P11086). The assay is described as above. The following applies: MTase-Glo luminescence, SAH detection, recombinant enzyme; measured here: PNMT max response; stronger effect = lower value.
For the next assay, the system named is NIH3T3. As to the kind of experiment: Cytotoxic Profiling of Annotated Libraries Using Quantitative High-Throughput Screening (AID 1296008). Further: nearly all actives have a fitted effect of over 60% in size. Further: potency means the concentration at half of the fitted maximal effect. On max response: on the % scale 0 is the no-effect control and ±100 the full control effect. The following applies: Five cell lines viability, CellTiter-Glo ATP luminescence, 48-72 h; max response: stronger effect = lower value. The method, boiled down:
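Cells exposed to compounds for 48 or 72 hr at 37 degrees Celsius. Viability read as ATP-coupled luminescence with CellTiter-Glo after 10 min at room temperature.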
In general terms: ATP-based viability assays read luminescence as a measure of living cells.

Assay [8] in a line: P-glycoprotein substrates identified in KB-8-5-11 adenocarcinoma cell line, qHTS therapeutic library screen (AID 1346987). Further: nearly all actives have a fitted effect of over 65% in size. Further: potency means the concentration at half of the fitted maximal effect. On activity change, negative = cytotoxicity: on the % scale 0 is the no-effect control and ±100 the full control effect. The method, boiled down:
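Luminescence from CellTiter-Glo, read 5 min after addition, quantified survival of KB-8-5-11 (P-gp-overexpressing) cells exposed to compounds for 72 h. AC50 was derived from concentration-response curves.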

The subject of a further assay is CAOV3. Nature of the assay: Primary qHTS to identify gynecologic anti-cancer compounds using libraries of approved drugs and bioactive compounds (AID 1345084). Further: on the % scale 0 is the no-effect control and ±100 the full control effect; nearly all actives have a fitted effect of over 55% in size. The conditions noted are these: Gynecologic cancer cell panel viability, ATPlite luminescence, 48 h; series mostly up to 57.5 µM. In a few lines:
(§1)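 Cell viability after 48 h drug treatment, ATPlite luminescence readout; five doses.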

Another assay concerns SKOV3. The assay is described as above. The conditions noted are these: Gynecologic cancer cell panel viability, ATPlite luminescence, 48 h; series mostly up to 57.5 µM. In a few lines:
as §1

Assay [9] is described as follows: qHTS to identify inhibitors of the type 1 interferon - major histocompatibility complex class I in skeletal muscle: primary screen against the NCATS Mechanism Interrogation Plate v5.0 (MIPE) Libary (AID 1347411). Further: potency means the concentration at half of the fitted maximal effect; nearly all actives have a fitted effect of over 65% in size. The method, boiled down:
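Seed engineered human myoblasts (HLA-B HiBit) in medium without dexamethasone containing 4 ng/ml IFN-beta; after 1 hr add compound titrations (top 46 uM final). Incubate 24 hrs at 37 C, lyse 10 min with HiBiT reagent, read luminescence.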

The nature of assay [10]: qHTS assay to identify inhibitors of the type 1 interferon - major histocompatibility complex class I in skeletal muscle: Counter screen cell viability and HiBit confirmation (AID 1347412). Further: potency means the concentration at half of the fitted maximal effect; nearly all actives have a fitted effect of over 60% in size. The conditions noted are these: iHSKM muscle cells + IFN-b, HiBiT or CellTiter-Glo, 24 h. In a few lines: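 Luminescence read-out: Nano-Glo HiBiT lytic signal from C-terminally HiBiT-tagged HLA-B in CRISPR-edited human myoblasts, plus CellTiter Glo ATP as viability counter screen. IFN-beta 4.0 ng/ml; 24 hrs treatment at 37 C, 5% CO2.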

Assay [11] can be described thus: qHTS drug screen for cell cycle checkpoint inhibitors in PARPi-resistant BRCA-mutant ovarian cancer cell lines. (AID 1963452; calls by dose curve). The following applies: PEO1/OlaR viability, CellTiter-Glo luminescence, 96 h, stronger effect = lower value. In a few lines: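 PEO1, PEO4 and PEO1/OlaR ovarian cancer cells, 600 per well, exposed 96 h at 37C to a dilution series. Viability read by CellTiter-Glo luminescence, normalized to DMSO and empty wells; activity summarized as Z-AUC.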

Assay [12] is described as follows: Confirmatory screen GU Rhodamine qHTS for Zika virus inhibitors qHTS (AID 1347157). Further: potency means the concentration at half of the fitted maximal effect; nearly all actives have a fitted effect of over 70% in size. The method, boiled down: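 Compounds, tested up to 114 microM, were incubated for 15 minutes with 25 nM unlinked NS2B-NS3 protease at pH 8.0. Cleavage of 1.5 microM Rhodamine110 substrate was then followed by fluorescence for 15 minutes.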
Assay [13] deals with Zika virus NS2B-NS3 protease (linked construct). Nature of the assay: 384 well plate NINDS Rhodamine confirmatory qHTS for Zika virus inhibitors (AID 1347164).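 Further: fluorescence from protease cleavage of Ac-LKRR-rhodamine 110 substrate; potency means the concentration at half of the fitted maximal effect; nearly all actives have a fitted effect of over 65% in size.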 In a few lines: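 Enzyme (final 5/30/60 nM) + cpd (DMSO), ~15 min; add Ac-LKRR-Rd 10 microM final; 25 min RT, dark; FI ex 485/em 538; normalized to no-enzyme, no-inhibitor ctrls; aprotinin intraplate ctrl.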

Chain of Phenylethanolamine N-methyltransferase (Homo sapiens) (P11086 whole entry, looked up): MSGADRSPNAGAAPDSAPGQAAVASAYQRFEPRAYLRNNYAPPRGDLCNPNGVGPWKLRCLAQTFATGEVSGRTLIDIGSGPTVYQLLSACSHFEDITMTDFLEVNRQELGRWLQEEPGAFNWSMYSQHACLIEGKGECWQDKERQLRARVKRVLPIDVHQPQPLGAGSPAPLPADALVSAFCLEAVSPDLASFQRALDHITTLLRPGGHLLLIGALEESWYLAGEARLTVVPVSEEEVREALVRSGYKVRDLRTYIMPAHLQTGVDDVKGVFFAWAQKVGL
Chain of Cytochrome P450 2C9 (Homo sapiens) (P11712 whole entry, looked up): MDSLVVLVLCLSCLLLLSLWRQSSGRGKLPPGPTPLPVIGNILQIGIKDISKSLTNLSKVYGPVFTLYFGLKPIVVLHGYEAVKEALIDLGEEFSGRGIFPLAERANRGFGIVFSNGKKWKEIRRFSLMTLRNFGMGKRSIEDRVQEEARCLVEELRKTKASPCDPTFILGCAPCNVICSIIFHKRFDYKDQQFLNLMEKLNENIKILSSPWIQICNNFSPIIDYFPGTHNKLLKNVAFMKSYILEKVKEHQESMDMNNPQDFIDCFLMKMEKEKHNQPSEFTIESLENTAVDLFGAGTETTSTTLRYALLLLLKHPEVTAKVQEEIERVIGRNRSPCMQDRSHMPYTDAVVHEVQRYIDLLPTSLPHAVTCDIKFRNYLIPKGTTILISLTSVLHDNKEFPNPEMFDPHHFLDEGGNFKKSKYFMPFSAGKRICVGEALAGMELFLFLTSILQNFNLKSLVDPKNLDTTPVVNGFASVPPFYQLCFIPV
Chain of Catechol O-methyltransferase (Homo sapiens) (P21964 whole entry, looked up): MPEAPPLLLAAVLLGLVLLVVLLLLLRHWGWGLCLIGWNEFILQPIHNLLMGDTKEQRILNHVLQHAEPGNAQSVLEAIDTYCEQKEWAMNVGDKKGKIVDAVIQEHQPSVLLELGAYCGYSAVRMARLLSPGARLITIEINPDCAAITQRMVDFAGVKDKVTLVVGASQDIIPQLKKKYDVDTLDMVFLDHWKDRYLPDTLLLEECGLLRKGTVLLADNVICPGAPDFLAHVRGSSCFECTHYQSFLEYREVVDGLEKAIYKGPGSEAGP
Chain of Nicotinamide N-methyltransferase (Homo sapiens) (P40261 whole entry, looked up): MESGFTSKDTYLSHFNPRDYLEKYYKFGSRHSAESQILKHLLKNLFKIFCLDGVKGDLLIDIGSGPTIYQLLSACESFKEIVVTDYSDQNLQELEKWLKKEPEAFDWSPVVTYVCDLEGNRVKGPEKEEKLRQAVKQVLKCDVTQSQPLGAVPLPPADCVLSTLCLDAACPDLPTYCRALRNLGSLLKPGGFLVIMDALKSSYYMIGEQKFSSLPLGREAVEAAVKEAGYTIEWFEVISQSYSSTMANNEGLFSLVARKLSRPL
Chain of Cytochrome P450 2D6 (Homo sapiens) (P10635 whole entry, looked up): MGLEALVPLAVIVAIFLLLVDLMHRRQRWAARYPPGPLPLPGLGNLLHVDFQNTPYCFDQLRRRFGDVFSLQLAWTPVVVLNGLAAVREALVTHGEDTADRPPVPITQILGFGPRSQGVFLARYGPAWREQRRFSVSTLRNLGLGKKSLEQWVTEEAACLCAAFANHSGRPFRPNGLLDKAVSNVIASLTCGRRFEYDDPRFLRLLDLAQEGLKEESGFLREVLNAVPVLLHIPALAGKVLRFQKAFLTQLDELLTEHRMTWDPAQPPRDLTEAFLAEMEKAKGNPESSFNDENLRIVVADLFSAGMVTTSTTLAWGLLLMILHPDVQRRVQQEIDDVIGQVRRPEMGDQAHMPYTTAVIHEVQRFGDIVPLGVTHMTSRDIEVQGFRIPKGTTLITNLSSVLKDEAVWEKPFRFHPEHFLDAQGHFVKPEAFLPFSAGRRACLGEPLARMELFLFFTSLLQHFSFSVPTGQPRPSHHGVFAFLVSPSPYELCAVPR

In the case of `C=CC(=O)N1CCN(C(=O)c2cc(-c3cc(Cl)ccc3Cl)c(Cl)cc2OC)CC1`, the Potency result in assay [1] and in assay [3] was “inactive” each time. Further, the Potency in assay [2] is 19 µM (active). The activity in assay [4] was -10.7%; in assay [6] it was -31.6%; in assay [7], -2.64%. Moreover, the activity change, negative = inhibition in [5] was -11.4%. Also, the max response with NIH3T3 is -20.9% (inactive).
In the case of `Cc1cc(CN)cc(C)c1NC(=O)c1ccc(-c2cc(Cl)ccc2Cl)o1`, the Potency in assay [8] was 20.6 µM (active). Moreover, the Potency result (in assay [1]; in the assay on CAOV3; with SKOV3) was “inactive” each time.
Turning to `COCCNCc1ccc(-c2cc3nccc(Oc4ccc(NC(=S)NC(=O)Cc5ccc(F)cc5)cc4F)c3s2)nc1`, the Potency was 16.4 µM (active) in assay [8]; 8.29 µM (active) in assay [9]; 6.51 µM (active) in the assay on NIH3T3; 12.5 µM (active) in assay [10] (HiBiT); 11.1 µM (active) in [10] (Viability). The Potency entry in assay [1] was “inactive”.
Turning to `COc1cc(-c2cc(-c3cccc(O)c3)cnc2N)cc(OC)c1OC`, the Potency entry (in assay [1]; in the assay with CAOV3) was “inactive” each time. Also, in assay [3], the Potency is 0.849 µM (active).
On to `COc1cc(N2CCN(C(C)=O)CC2)ccc1Nc1ncc(Cl)c(Nc2ccc(N3CCN(C(C)=O)CC3)cc2OC)n1`, for which the Potency in [8] was 20.6 µM (active); in assay [3], 5.35 µM (active); in the assay with NIH3T3 it was 4.11 µM (active). Besides, the Potency result in assay [1] is “inactive”. The values for the Z-AUC in assay [11], in assay [11] (measured here: PEO1 parental Z-AUC) and in assay [11] (measured here: PEO4 Z-AUC) were 0.859 (inactive), 0.393 and 0.132, respectively.
`C=C1C(=O)O[C@@H]2CC(C)=C([C@@H](C)CCCO)[C@@H](OC(=O)C(C)C)[C@H]12`: the activity was -63.9% in assay [4], -0.804% in [6] and 1.36% in [7]. The activity change, negative = inhibition in assay [5] was determined as 0%. In addition, the max response in the assay on NIH3T3 is -12.2% (inactive).
`CC[C@H]1OC(=O)[C@H](C)[C@@H](O[C@H]2C[C@@](C)(OC)[C@@H](O)[C@H](C)O2)[C@H](C)[C@@H](O[C@@H]2O[C@H](C)C[C@H](N(C)C)[C@H]2O)[C@](C)(O)C[C@@H](C)/C(=N/OCOCCOC)[C@H](C)[C@@H](O)[C@]1(C)O`: the Potency entry (in assay [8]; in [1]; in the assay with CAOV3; in the assay on SKOV3) was “inactive” each time.
As for `COc1c(N2CC3CCCNC3C2)c(F)cc2c(=O)c(C(=O)O)cn(C3CC3)c12` (configuration not stated), the Potency entry in the assay with CAOV3 and in the assay on SKOV3 was “inactive” throughout.
With `CC(CCC1(O)OC2CC3C4CC=C5CC(O[C@@H]6O[C@H](CO)[C@@H](O[C@@H]7O[C@H](CO)[C@@H](O)[C@H](O)[C@H]7O)[C@H](O)[C@H]6O[C@@H]6O[C@@H](C)[C@H](O)[C@@H](O)[C@H]6O)CCC5(C)C4CCC3(C)C2C1C)CO[C@@H]1O[C@H](CO)[C@@H](O)[C@H](O)[C@H]1O` (some centres not stated), the values for the activity change, negative = cytotoxicity with CAOV3 and in the assay with SKOV3 were -3.93% [at 11.6 µM] (inactive) and -2.2% [at 11.6 µM] (inactive), respectively.
Take `Cc1ccn(-c2cc(Cl)ccc2[C@@H](Oc2cc(-c3ccc(C[C@H](N)C(=O)O)cc3)nc(N)n2)C(F)(F)F)n1`: the Potency was 22.1 µM (active) in assay [12] and 28.2 µM (active) in [13]. Moreover, the Potency entry (in [1]; with CAOV3; with SKOV3) was “inactive” each time. Also, the activity in assay [4] is -0.316%; in assay [6] it was -31.2%; in [7] it was -1.43%. The activity change, negative = inhibition in assay [5] was found to be 0%.
Consider `CC(C)n1cnc2c(Nc3cccc(Cl)c3)nc(NCCO)nc21`, for which the Potency in [8] is 14.6 µM (active); in assay [3], 9.52 µM (active). Moreover, the Potency entry (in assay [1]; in the assay on CAOV3) was “inactive” in each case.
In the case of `CCCCc1nc(C)c(CC(=S)N(C)C)c(=O)n1Cc1ccc(-c2ccccc2-c2nn[nH]n2)cc1`, the Potency result (in assay [2]; in the assay with CAOV3) was “inactive” in each case. In assay [3], the Potency was 9.52 µM (active).
